# Bioassay records (PubChem BioAssay)
# Most compounds without a hit are left out; they make up all but 19% or so of the library.
# HT1080-NT tox: kills 2HG-producing HT-1080-NT fibrosarcoma cells; 1.6% of 360,000 active; Potency, µM (highest dose often 46.1 µM), for the others: top-dose activity, negative = less viability, most hits filed as cytotoxic; HT-1080-NT fibrosarcoma viability, CellTiter-Glo ATP luminescence, 48 h;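 also: NT is the 2HG producing partner of a matched IDH1 knockdown line; potency is read from the fitted curve at half-maximal effect; 0% = DMSO-treated cells and -100% = media-only wells without cells; nearly all actives have a fitted effect of over 55% in size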
#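 A 48-hour cytotoxicity screen used HT-1080-NT cells plated 2 hours before compound delivery. ATP-based CellTiter-Glo luminescence measured viability, normalized to DMSO and no-cell controls.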
# DT40 TDP1 CPT: growth inhibition of DT40 Tdp1-/-;hTDP1 cells with camptothecin (screen for TDP1 inhibitors) | AID 686979 | Potency, µM (series often up to 46.2 µM), without a hit: at the top dose activity change, negative = growth inhibition, hits mostly inhibitors | 12% of 420,000 active | chicken DT40 Tdp1-/-;hTDP1 cells + 20 nM CPT, ATP luminescence, 48 h; also: potency is read from the fitted curve at half-maximal effect; nearly all actives have a fitted effect of over 55% in size
#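 Chicken DT40 Tdp1-/- cells complemented with human TDP1, 400 cells/well, exposed to compounds plus 20 nM camptothecin for at least 48 h at 37 C; viability read as ATP content by CellTiter-Glo luminescence.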
# TDP1 cell noCPT: qHTS for Inhibitors of human tyrosyl-DNA phosphodiesterase 1 (TDP1): qHTS in cells in absence of CPT. Potency, µM (top dose mostly 46.2 µM), inactives show top-dose activity change, negative = growth inhibition, actives largely listed as inhibitors. AID 686978, 2013. 15% of 420,000 active. DT40 Tdp1-/- hTDP1 cells, no CPT, ATP luminescence, 48 h; also: potency is read from the fitted curve at half-maximal effect; nearly all actives have a fitted effect of over 55% in size
#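 Readout: luminescence from CellTiter-Glo after 30 min in the dark at RT. Cells: DT40 Tdp1-/- with stable hTDP1, 400/well. Exposure: compounds alone, ≥48 hr, 37 °C.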
# IL-1B inflam inh: inflammasome signaling inhibition, IL-1 beta readout. THP-1 LPS/ATP IL-1B secretion, AlphaLISA, 16 h; stronger effect = lower value. activity change, % at 57.5 µM. 4.7% of 360,000 active. AID 743279; in the data active = activity change below about -50%; inconclusive = mostly about -30% to -49%
#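 Secreted IL-1B measured by AlphaLISA bead assay after 16 h compound exposure of THP-1 cells; compounds (final up to 57.5 uM) added 1 h before LPS (250 ng/mL) and ATP (1.25 mM) stimulation; lower signal means less secretion.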
# HT1080 IDH1KD tx: toxicity to HT-1080 IDH1 knockdown cells (counter line); AID 686971; 2% of 360,000 active; Potency, µM (highest dose often 46.1 µM), without a hit: at the highest dose activity, negative = toxicity, hits mostly cytotoxic; HT-1080 IDH1 knockdown viability, ATP luminescence, 48 h;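 also: potency is read from the fitted curve at half-maximal effect; 0% = DMSO wells and -100% = cell-free medium wells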
#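 In this qHTS, HT-1080 cells depleted of IDH1 are exposed for 48 h at 37 °C to compound titrations. Toxicity is scored from CellTiter-Glo luminescence, with DMSO as full viability and medium alone as none.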
# Starred values were filed as active, the others as inactive; ? = inconclusive; . = not tested or not shown. Unless noted, calls follow the shape of the dose curve; as a rule, active = well fitted curve in the direction sought with a large enough effect; inconclusive = small, poorly fitted or top-dose-only effect, or another doubt; inactive = no such curve, though single readings can be large; an effect the other way counts as inactive or inconclusive. Unless noted, % is scaled to controls: 0 for no effect and ±100 for the full control effect.
SMILES,HT1080-NT tox,DT40 TDP1 CPT,TDP1 cell noCPT,IL-1B inflam inh,HT1080 IDH1KD tx
COc1ccc(NC(=S)Nc2ccc(S(=O)(=O)N3CCCCC3)cc2)cc1,8%,?,?,-21,-1%
COc1ccc(S(=O)(=O)N2CCC(C(=O)Nc3cc(C(F)(F)F)ccc3Cl)CC2)cc1,.,?,16µM*,.,.
CC1=CC(C)(C)n2c(O)c(N=N)c3cc(C)cc1c32,0%,?,23µM*,-60*,7%
COc1ccc2[nH]c3c(Cl)ncnc3c2c1,?,7%,?,?,?
CCn1cc2nc(SCC(=O)Nc3ccc(OC)cc3OC)n(Cc3ccc(Cl)cc3)c(=O)c2n1,.,21µM*,18µM*,.,.
CCOC(=O)Cn1c(=O)oc2cc(S(=O)(=O)Nc3ccc(N(CC)CC)cc3C)ccc21,-22%,?,-27%,24,-17%
N#Cc1ccc(COc2cccc3cccnc23)cc1,3%,1%,?,-14,-11%
CCCc1nc(SCC(=O)N2CCCc3ccccc32)c2c(=O)n(C)c(=O)n(C)c2n1,2%,26µM*,23µM*,59,2%
Cc1cc(C)n(CCC(=O)N/N=C/c2ccc(Cl)c([N+](=O)[O-])c2)n1,1%,8%,-16%,-90*,22%
Cc1cc(C(C)(C)C)oc1C(=O)N(CC(=O)NC1CCCC1)c1cccc(C(F)(F)F)c1,?,18µM*,?,-21,?
CCOc1ccc(C(=O)Nc2ccc3nc(SCc4ccccc4)sc3c2)cc1,.,12µM*,8.2µM*,.,.
CN1/C(=C\C(=O)COC(=O)CN2C(=O)C3CC=CCC3C2=O)C(C)(C)c2ccccc21 (stereo not drawn),-17%,?,18µM*,59,-21%
Cc1cc(C)nc(Oc2ccc(Br)cc2)n1,-7%,-29%,3%,-1,3%
COc1ccc(CN(CCC(c2ccc3c(c2)OCO3)c2ccccc2OC)C(C)=O)cc1 (stereo not drawn),.,?,21µM*,.,.
Cc1cc(C)n2nc(-c3ccc(F)cc3)nc2n1,8%,-17%,-11%,25,-6%
O=C(/C=C/c1ccccc1)Nc1cccc(C(=O)NCCCCc2ccccc2)c1,-4%,?,18µM*,22,0%
C/C(=N\NC(=O)c1ccc(N2CCCC2=O)cc1)c1ccccc1,12%,-8%,-23%,26,8%
CC1=CC(C)(C)[N+](C)=CN1c1ccccc1,1%,-5%,?,22,25%
COc1ccc(CC(=O)Nc2ccc(F)c(Cl)c2)cc1S(=O)(=O)N1CCOCC1,0%,?,?,23,-1%
CCN(CC)S(=O)(=O)c1ccc(NC=C(C#N)C#N)cc1,-1%,-23%,?,-5,1%
COc1ccccc1C(CNC(=O)c1ccc(S(=O)(=O)NCc2ccco2)cc1)N(C)C (stereo not drawn),5%,43%,-20%,9,18%
COc1ccc(C2C(=O)N(C3CCCCC3)CC(=O)N2CCC2=CCCCC2)cc1 (stereo not drawn),.,?,16µM*,.,.
CCN(Cc1nc(-c2ccc(OC)cc2)no1)C(=O)c1ccoc1C,1%,-2%,-21%,5,4%
O=C(c1ccc(Cl)c(S(=O)(=O)N2CCCC2)c1)N1CCCC(C(F)(F)F)C1 (stereo not drawn),3%,-23%,?,0,5%
COc1ccc(C2CC(C(F)(F)F)n3nc(C(=O)Nc4ccc5c(c4)OCO5)cc3N2)cc1 (stereo not drawn),-13%,?,?,-2,-18%
COc1cc(C=O)ccc1Oc1nc(Nc2ccc(F)cc2F)nc(N2CCOCC2)n1,-2%,?,?,-56*,-10%
CCn1c(O)c(/C=N/N=C/c2ccccc2)c2ccc(C3=NNC(=O)CC3)cc21,-11%,?,18µM*,?,?
